From PubChem
Avidin fluor: green autofluorescence of compounds with avidin beads – biophysical, 488/530 nm, flow cytometry, artefact control, profiling panel. compound fluorescence 488/530 nm; stronger effect = higher value. fluorescence (KMESF) at 10 µM. 220,000 tested, 0.38% active; in the data active = fluorescence above about 47
Efa HMGR inh: inhibitors of E. faecalis class II HMGR, primary screen, biochemical, Enterococcus faecalis; HMG-CoA reductase (Enterococcus faecalis, mvaE); 190,000 tested, 0.41% active; inhibition, % at 10 µM; purified E. faecalis HMGR, NADPH absorbance 340 nm kinetic;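 active = inhibition above a set limit, the median over all tested compounds plus 3 SD, cut at about 9.5% in these data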;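 also: enzyme runs in reverse so mevalonate oxidation gives rising NADPH absorbance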
EP2 antag: human EP2 receptor antagonists, primary screen, TR-FRET cAMP, C6 glioma cells | Prostaglandin E2 receptor EP2 subtype (Homo sapiens), P43116 | C6 glioma cells expressing human EP2; cells stimulated with saturating PGE2 | inhibition, % at 25 µM | 260,000 tested, 0.52% active;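 active = percent inhibition above 40 after rounding to a whole number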;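 also: rat C6 glioma host cells with rolipram phosphodiesterase inhibitor present; the protocol text gives 20 µM as final concentration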
Target sequence (P43116 whole entry, looked up): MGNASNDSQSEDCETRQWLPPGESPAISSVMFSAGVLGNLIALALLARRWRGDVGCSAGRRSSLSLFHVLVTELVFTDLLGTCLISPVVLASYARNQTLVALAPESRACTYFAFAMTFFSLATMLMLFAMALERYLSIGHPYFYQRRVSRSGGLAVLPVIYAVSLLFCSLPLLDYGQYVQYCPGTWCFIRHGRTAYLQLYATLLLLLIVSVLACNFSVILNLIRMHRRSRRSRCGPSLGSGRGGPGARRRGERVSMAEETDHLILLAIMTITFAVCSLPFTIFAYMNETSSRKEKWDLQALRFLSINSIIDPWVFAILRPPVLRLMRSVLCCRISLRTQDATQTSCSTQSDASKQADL
GSH bead fluor: compound fluorescence on glutathione beads, profiling panel, artefact control, biophysical, 488/530 nm, flow cytometry; 190,000 tested, 0.25% active; GSH beads flow cytometry, compound fluorescence 488/530 nm; stronger effect = higher value; fluorescence (KMESF) at 10 µM; in the data active = fluorescence above about 89;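 also: glutathione beads carrying GST-tagged Bcl family fusion proteins plus one bare bead set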
EP2 modulator: EP2 receptor modulators, cAMP readout, primary screen, cell-based, HTRF cAMP, PGE2 stimulation; 260,000 tested, 0.83% active; Prostaglandin E2 receptor EP2 subtype (Homo sapiens), P43116; EP2-expressing cells, cAMP HTRF FRET, PGE2 co-stimulation; induction, % at 25 µM;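 active = compounds whose cAMP rise, as percent of the full-agonist control response, exceeds 60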;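 also: rat C6 glioma line stably carrying human EP2 under a CMV promoter; the protocol text gives 20 µM as final concentration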
Large screens that a line does not name were inactive. This is a sample that favours compounds with a hit; in the whole collection about 2.1% have one here.

CCC(C)(C)Nc1c(-c2cc3ccc(OC)cc3[nH]c2=O)nc2ccccn12	none (no result: Avidin fluor, Efa HMGR inh, GSH bead fluor)
Cc1cc(C)c(S(C)(=O)=O)c(Oc2ccc(F)cc2)n1	Efa HMGR inh 10.2 (no result: EP2 antag)
COCCNC(=O)Cn1nc2c(C)cc3cc(OC)ccc3n2c1=O	none (no result: Avidin fluor, Efa HMGR inh, EP2 antag, GSH bead fluor)
Clc1ccc(/C=N/Nc2nn[nH]n2)cc1	GSH bead fluor 144
O=C(NCc1ccc2c(c1)OCO2)c1ccc2snnc2c1	none
CC(=O)Nc1cccc(NC(=O)Cc2cccs2)c1	none (no result: Avidin fluor, Efa HMGR inh, GSH bead fluor)
COc1ccccc1N1CCN(C(=O)CSc2nc(N)cc(=O)[nH]2)CC1	Avidin fluor 201
Cc1cccc2cc(C(c3nnnn3Cc3ccc(F)cc3)N3CCCC3)c(=O)[nH]c12 (stereo unspecified)	none (no result: Avidin fluor, Efa HMGR inh, GSH bead fluor)
CC(C)(C)C1CCc2c(sc(NC(=O)c3nc4ncccn4n3)c2C#N)C1 (stereo unspecified)	none (no result: Avidin fluor, Efa HMGR inh, GSH bead fluor)
O=C1COc2ccc(N3C(=O)C=CC3=O)cc2N1	EP2 antag 46
O=c1cc(O)c2ccc(O)cc2o1	none
COc1ccc(-n2nnnc2SCC(=O)Nc2cc(C)on2)cc1	none (no result: Avidin fluor, Efa HMGR inh, GSH bead fluor)
Cc1c(N=Cc2nc3ccccc3[nH]2)c(=O)n(-c2ccccc2)n1C	none
Cc1cc(C)c2cc(C)c(SCC(=O)Nc3ccc4c(c3)OCCO4)nc2c1	none (no result: Avidin fluor, Efa HMGR inh, GSH bead fluor)
Cc1c(C(=O)OC2CCCCC2)[nH]c2c1C(=O)CC(C)(C)C2	Avidin fluor 48
O=[N+]([O-])c1cc(Cc2cc([N+](=O)[O-])c3cccnc3c2O)c(O)c2ncccc12	EP2 antag 75 (no result: Avidin fluor, Efa HMGR inh, GSH bead fluor)
c1ccc2c3c([nH]c2c1)-c1[nH]ncc1CC3	GSH bead fluor 265
CSC(=[SH+])[N-]N=C(c1ccccn1)c1ccccn1.[Cu][Br]	EP2 antag 108 (no result: Avidin fluor, Efa HMGR inh, GSH bead fluor)
O=C(NCCCO)C(=O)Nc1nccs1	none (no result: Avidin fluor, Efa HMGR inh, GSH bead fluor)
COc1cccc(NC(=O)CSc2nc3cc(OC)ccc3cc2C#N)c1	EP2 modulator 67 (no result: Avidin fluor, Efa HMGR inh, GSH bead fluor)
CCOC(=O)c1c(C)[nH]c(C(=O)COC(=O)C2CC(=O)N(Cc3ccccc3)C2)c1C (stereo unspecified)	Avidin fluor 97, GSH bead fluor 239
CCCCCOc1ccc(CSC(=N)N)cc1[N+](=O)[O-]	EP2 antag 46
Cc1ccc(C2=N/C(=C\c3cc4c(cc3Br)OCO4)C(=O)O2)cc1	none (no result: Avidin fluor, Efa HMGR inh, GSH bead fluor)
CCOc1ccc(Cl)cc1S(=O)(=O)n1cnc2ccccc21	none
O=C(N/N=C/c1cn(-c2ccccc2)nc1-c1cccnc1)c1ccc(F)cc1	none
COC(=O)CN1C(=O)COc2ccc(C)cc21	none (no result: Avidin fluor, Efa HMGR inh, GSH bead fluor)
O=C(N/N=C/c1cn(-c2ccccc2)nc1-c1cccnc1)c1cccnc1	Avidin fluor 62
CN(C)CCC1Sc2ccccc2Oc2ccccc21 (stereo unspecified)	none
CCCCC(=O)N/N=C/c1ccc(-c2ccc([N+](=O)[O-])cc2)o1	none
COc1cccc(C2(NC(=O)CCn3cccn3)CCCC2)c1	none (no result: Avidin fluor, Efa HMGR inh, GSH bead fluor)
CCC(C)(C)NC(=O)C(c1ccccn1)N(Cc1ccc(C)cc1)C(=O)c1csnn1 (stereo unspecified)	none (no result: Avidin fluor, Efa HMGR inh, GSH bead fluor)
Cc1ccc2cc(CN(Cc3ccc(F)cc3)Cc3nnnn3CC3CCCO3)c(=O)[nH]c2c1 (stereo unspecified)	none (no result: Avidin fluor, Efa HMGR inh, GSH bead fluor)
Cc1ccc(S(=O)(=O)ON2C(=O)c3ccccc3C2=O)c(C)c1	Efa HMGR inh 17
O=C(O)C(O)Cc1c[nH]c2ccccc12 (stereo unspecified)	none
CC(=O)N1CCN(c2nc(C3CC3)nc3sc4c(c23)CCCC4)CC1	none (no result: Avidin fluor, Efa HMGR inh, GSH bead fluor)
CCOC(=O)Cc1csc(NC(=O)CCC(=O)O)n1	none (no result: Efa HMGR inh, GSH bead fluor)
O=C(CSc1nc(-c2ccco2)cc(C(F)(F)F)n1)Nc1cccnc1	Avidin fluor 59
Cn1c(SCC(=O)Nc2ccccc2Cl)nnc1C1CCCCC1	none (no result: Avidin fluor, Efa HMGR inh, GSH bead fluor)
O=CN/C=C/c1cc(O)ccc1O	EP2 antag 111.4 (no result: Efa HMGR inh, GSH bead fluor)
CCOc1ccc2nc3c(cc2c1)CN(CCOC)C(=NC)S3	GSH bead fluor 114
O=C1CN(C(=O)CSc2nnc3ccccn23)c2ccccc2N1	Efa HMGR inh 12
Cc1nn(C(C)C)c(C)c1CN(C)Cc1cccc2ncccc12	none (no result: Avidin fluor, Efa HMGR inh, GSH bead fluor)
CCN(CC)CCOc1nc(C)nc2c1oc1ccccc12	Efa HMGR inh 14
Cc1ccc(C)n1-n1c(C)nc2scc(-c3ccccc3)c2c1=O	Avidin fluor 86
CCc1cccc(CC)c1NC(=O)COC(=O)CC1c2ccccc2CCN1S(=O)(=O)c1ccccc1 (stereo unspecified)	Avidin fluor 78
O=[N+]([O-])c1cccc(-c2csc(Nc3ccccc3)n2)c1	none
CN(C)C(=O)c1nc(C#N)c(N(C)C)o1	GSH bead fluor 257
CC1(C)Cc2ccccc2C(C(=O)Nc2ccccc2Cl)N1 (stereo unspecified)	EP2 modulator 63 (no result: Avidin fluor, Efa HMGR inh, GSH bead fluor)
CCCC(=O)Nc1cc(-c2nn(C)c(=O)c3ccccc23)ccc1N1CCOCC1	none
CC1Cc2ccccc2N1C(=O)CSc1nnc(NC(=O)C2CC2)s1 (stereo unspecified)	none (no result: Avidin fluor, Efa HMGR inh, GSH bead fluor)
CCOC(=O)c1c(NC(=O)CN2CCOCC2)sc2c1CCCC2=O	none
Cn1c(=O)n(CC(=O)OCc2ccccc2)c2cccnc21	none (no result: Avidin fluor, Efa HMGR inh, GSH bead fluor)
O=C(Cn1cc(C(F)(F)F)ccc1=O)Nc1cccc(S(=O)(=O)N2CCOCC2)c1	Avidin fluor 96
CCCC(=O)Nc1ccc(C(=O)NCc2ccccc2Cl)cc1	GSH bead fluor 137
CC1(C)CC(=O)C=C(Nc2ccccc2F)C1	GSH bead fluor 267
CCN(CC)CCNC(=O)c1[nH]c2ccc(OCc3ccccc3)cc2c1C	none
CC(C)(C)c1cc(C(=O)Nc2ccccc2)ccn1	GSH bead fluor 103
CCn1c(SC(C)C(=O)Nc2cccc3ccccc23)nnc1C1CCCCC1 (stereo unspecified)	none (no result: Avidin fluor, Efa HMGR inh, GSH bead fluor)
CN1CCN(CCCNC(=O)c2nnc(Cc3c(F)cccc3Cl)o2)CC1	Efa HMGR inh 10
N/N=c1\sc2ccccc2n1-c1ccccc1	Avidin fluor 47
O=C1OC(c2cccs2)=N/C1=C\c1ccc(-c2ccccc2Cl)o1	none
COCCn1c(Cc2ccccc2)nnc1SCC(=O)N1CCCC1	none (no result: Avidin fluor, Efa HMGR inh, GSH bead fluor)
CCOC(=O)c1c(NC(=O)COc2cccc3c2CCN(Cc2ccc(F)cc2)C3=O)sc2c1CCC2	none
O=S(=O)(c1ccc(Cl)cc1)c1cnc(-c2cccnc2)nc1-c1ccccc1	none
COc1cc2cc(CN(C3CCCCC3)S(=O)(=O)c3ccc(C(C)=O)cc3)c(=O)[nH]c2cc1OC	none (no result: Avidin fluor, Efa HMGR inh, GSH bead fluor)
CC1=NOC(=O)/C1=C/c1ccc(-c2ccc(Cl)cc2)o1	EP2 antag 184
O=S(=O)(NC1(c2ccc(F)cc2)CC1)c1cccc2nsnc12	none (no result: Avidin fluor, Efa HMGR inh, GSH bead fluor)
